This is one part of the list. Where a call stands in place of a potency, no number is given. Inconclusive results are not listed. Activity calls are given as the source filed them. Calls come from the whole dose curve; as a rule, active = well fitted activation curve with a large enough effect; inconclusive = small, poorly fitted or top-dose-only effect; inactive = flat fitted curve, though single readings scatter.
Target: Thyrotropin-releasing hormone receptor (Homo sapiens) (UniProt P34981)
Assay: qHTS for Small Molecule Agonists and Allosteric Enhancers of Human TRH Receptor: Confirmation Screen for Agonists; note: nearly all actives have a fitted effect of over 75% in size
Conditions: TRHR-expressing cells, agonist activation read-out; series mostly up to 46.1 µM
Text: NIH Chemical Genomics Center [NCGC]
NIH Molecular Libraries Probe Centers Network [MLPCN]
Assay Submitter (PI): Marvin Gershengorn
This project aims to identify small drug-like molecules that activate (agonists) the thyrotropin releasing hormone (TRH) receptor (TRHR) or enhance its TRH-stimulated activity (allosteric enhancers). TRHR, a drug-accessible cell surface receptor expressed in specific brain regions, and its ligand TRH have been implicated in several central nervous system disorders, including depression and anxiety. Small molecule TRHR agonists or allosteric enhancers that are metabolically stable and able to cross the blood-brain barrier might serve as probes to elucidate the roles of brain TRH receptors in animal models, and might be valuable as lead compounds for the development of drugs to treat patients with central nervous system disorders.
Upon TRHR-Gq activation in TRHR cells, intracellular calcium is released from stores in the endoplasmic reticulum.
For the HTS assay freshly prepared cells are plated at a density of 2000/well in 3 ul of complete DMEM medium containing 10% serum in 1536-well plates and cultured over night at 37 C in a humidified incubator with 5% CO2. The next day, 2 ul of a no wash calcium dye (ABD Bioquest) was added to the cells and plates were incubated at room temperature for 1 hour. For the assay, assay plates were loaded into the FDSS kinetic plate reader. A 10 cycle (1 second/cycle) baseline measurement is taken and then the FDSS online 1536 pintool delivers 23 nl of compound library (as well as TRH controls) to the plate. The plate is measured for kinetically at 1 cycle/sec for 180 seconds and is considered to be the agonist portion of the assay (eg, compounds which activate a positive calcium response during this portion are flagged as potential agonists). Following the 180 second read, 1 ul of either an EC20 (positive modulation assay) is delivered by an onboard pipette head. Measurements are taken kinetically for an additional 180 seconds.
TRHR FDSS Screening Protocol
1. Reagent, 3 uL 2000 cells/well 1536 TC treated Black plate in media containing 10% FCS
2. Time, 18 hours, 33.5C 5% CO2 (cells grown at 37C)
3. Reagent, 2 uL ABD fluo-8 Ca dye
4. Time, 30 min-1.5hrs hours, Room temp (6 plates/batch)
5. Detector, EX 480/EM 530C, FDSS 10 cycles baseline (1sec/cycle)
6. Compound, 23 nL of stock solution from library
7. Detector, EX 480/EM 530C, FDSS 230 cycles (1sec/cycle) Agonist mode
8. Compound, 1 ul EC20 of TRH made up in HEPES HBSS, 10 nM final
9. Detector, EX 480/EM 530C, FDSS 100 cycles (1sec/cycle) Potentiator mode

Sequence of Thyrotropin-releasing hormone receptor (Homo sapiens) (P34981 whole entry, looked up): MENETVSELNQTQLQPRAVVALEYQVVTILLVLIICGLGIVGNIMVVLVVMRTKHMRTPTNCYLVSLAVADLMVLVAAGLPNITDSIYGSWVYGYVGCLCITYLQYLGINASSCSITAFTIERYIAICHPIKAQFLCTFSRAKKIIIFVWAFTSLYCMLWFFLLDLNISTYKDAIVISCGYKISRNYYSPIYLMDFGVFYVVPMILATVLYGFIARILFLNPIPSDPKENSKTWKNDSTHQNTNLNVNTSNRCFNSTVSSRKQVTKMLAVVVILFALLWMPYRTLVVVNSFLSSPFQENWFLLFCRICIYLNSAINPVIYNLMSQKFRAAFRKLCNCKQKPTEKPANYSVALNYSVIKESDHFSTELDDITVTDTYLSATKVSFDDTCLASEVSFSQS

SMILES	Potency
CC(=O)N1CCN(CC(=O)Nc2ccc(C)c(F)c2)CC1	inactive

— PubChem BioAssay AID493078 (National Center for Advancing Translational Sciences (NCATS), 2011)
